# Compound activity deposited in PubChem BioAssay by National Center for Advancing Translational Sciences (NCATS).
# ALOX12 inhib: inhibitors of human 12-lipoxygenase (ALOX12); purified 12-hLO, xylenol orange hydroperoxide absorbance; Potency, µM (top dose mostly 57.1 µM), usual class: inhibitors; hit rate 0.12% among 150,000; note: nearly all actives have a fitted effect of over 55% in size
#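 Lipoxygenase turnover measured by absorbance at 573 and 405 nm after Fe-XO development. Human 12hLO 150 nM, arachidonate 40 uM, pH 7.0 Hepes buffer with detergent; 15 min compound preincubation, 30 min reaction.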
# PNC inhibitor: blocks assembly of the perinucleolar compartment. activity change (PNC), negative = inhibition, % at 10 µM. hit rate 3.1% among 140,000. PC3M PTB-GFP, PNC prevalence imaging, 16 h; stronger effect = lower value;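 active = readout at or below -70, meaning at least 70% loss of cells showing the perinucleolar compartment, a nuclear body marking cancer cells; inconclusive = readout between -30 and a set limit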
#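 PC3M cells stably expressing PTB-GFP, 750–1000 cells/well, treated 16 h at 37 °C with compound (23 nl of library stock), in duplicate. After paraformaldehyde fixation and Hoechst stain, imaged at 20x; PNC prevalence scored by image analysis.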
# GLA inh pH 4.5: inhibitors of human alpha-galactosidase A at pH 4.5; purified enzyme, 4-MU-alpha-Gal fluorescence, pH 4.5; activity change, negative = inhibition, % at 105 µM; 230,000 tested, under 10 active; AID 1467
# Target sequence (P06280 whole entry, looked up): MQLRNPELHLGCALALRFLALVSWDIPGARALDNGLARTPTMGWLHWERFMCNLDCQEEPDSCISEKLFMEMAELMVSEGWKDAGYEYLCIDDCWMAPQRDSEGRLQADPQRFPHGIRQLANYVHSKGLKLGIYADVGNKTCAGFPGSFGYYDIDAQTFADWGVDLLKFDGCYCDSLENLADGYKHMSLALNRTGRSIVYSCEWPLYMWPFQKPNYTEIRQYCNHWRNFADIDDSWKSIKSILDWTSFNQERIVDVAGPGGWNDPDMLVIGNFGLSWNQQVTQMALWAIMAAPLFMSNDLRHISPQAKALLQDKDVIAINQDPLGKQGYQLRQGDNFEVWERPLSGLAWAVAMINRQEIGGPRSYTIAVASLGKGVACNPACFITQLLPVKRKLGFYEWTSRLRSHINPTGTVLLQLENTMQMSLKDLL
# HPGD inh: blocks human HPGD enzyme activity | P15428 | hit rate 4.3% among 150,000 | purified HPGD, NADH fluorescence kinetic, PGE2 substrate | Potency, µM, usual class: inhibitors | AID 894; active = well fitted inhibition curve with a large enough effect, not every such curve was filed as active; inconclusive = small, poorly fitted or top-dose-only effect, or another doubt; inactive = no such curve, though single readings can be large or run the other way
# Target sequence (P15428 whole entry, looked up): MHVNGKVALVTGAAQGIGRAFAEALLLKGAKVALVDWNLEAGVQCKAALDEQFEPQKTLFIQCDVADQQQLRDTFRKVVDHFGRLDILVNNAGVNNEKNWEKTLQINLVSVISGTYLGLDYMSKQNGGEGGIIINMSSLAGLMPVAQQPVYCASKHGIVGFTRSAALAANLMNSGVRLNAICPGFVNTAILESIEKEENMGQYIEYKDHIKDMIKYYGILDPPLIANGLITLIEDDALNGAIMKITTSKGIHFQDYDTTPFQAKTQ
#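 20 nM HPGD preincubated 15 min at room temperature with compound in 50 mM Tris-HCl pH 8, 0.01% Tween 20. Started with 1 mM NAD+ and 30 uM prostaglandin E2; NADH fluorescence (360/450 nm) read 5 times over 30-s intervals, last minus first.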
# aGal spleen mod: alpha-galactosidase A (human) modulation; Potency, µM (series often up to 80 µM), actives largely listed as inhibitors; hit rate 0.008% among 240,000; human spleen homogenate, 4MU-alpha-Gal fluorescence, 40 min
#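 Human spleen homogenate (1 ug) was the enzyme source, with 4-methylumbelliferyl-alpha-D-galactopyranoside (1 mM final) in pH 5.0 citrate buffer with 0.01% Tween-20. Compounds were titrated; after 40 min at 37C, NaOH/glycine stop, 4-MU fluorescence read; AC50 from Hill fits.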
# ALDH1A1 block: inhibitors of human aldehyde dehydrogenase 1A1 | P00352 | Purified ALDH1A1, NADH fluorescence, propionaldehyde substrate | hit rate 7.3% among 220,000 | Potency, µM (titrated, usually from 75.3 µM), actives largely listed as inhibitors; active = well fitted inhibition curve with a large enough effect, not every such curve was filed as active; inconclusive = small, poorly fitted or top-dose-only effect, or another doubt; inactive = no such curve, though single readings can be large or run the other way
# A number is an active result; 0 = inactive; ? = inconclusive; - = no result given; [ ] = another dose, or the depositor's remark. Compounds with a hit are over-represented: about 10% of the library has one in this group of screens. Unless noted, calls come from the whole dose curve; as a rule, active = well fitted curve in the direction sought with a large enough effect; inconclusive = small, poorly fitted or top-dose-only effect, or another doubt; inactive = no such curve, though single readings can be large; an effect the other way counts as inactive or inconclusive.
SMILES,ALOX12 inhib,PNC inhibitor,GLA inh pH 4.5,HPGD inh,aGal spleen mod,ALDH1A1 block
Cc1cccc(-n2c(C)cc(C(=S)N3CCOCC3)c2C)c1C,-,-,0,-,0,?
COc1ccc(NC(=S)Nc2ccccc2)cc1,0[11.4 µM],-,0,0,0,0[13.5 µM]
CO[C@H]1COC(=O)[C@H](C)NC(=O)C/C=C\[C@@H](C)[C@@H](NS(=O)(=O)c2ccc(C)cc2)COC(=O)C/C=C\[C@@H]1C,-,-,-,-,0[17.5 µM],0[13.5 µM]
O=S1(=O)N[C@H]2CC[C@@H]3NS(=O)(=O)N[C@H]4CC[C@H](N1)N4S(=O)(=O)N23,0[11.4 µM],-,-,0,-,0[13.5 µM]
Cc1ccc(S(=O)(=O)Nc2cc(S(=O)(=O)N3CCCCC3)ccc2N2CCOCC2)cc1,-,-,0,-,0,13µM
COc1ccc(N2C(=O)CCC(C(=O)NCc3ccccn3)C2c2ccc(F)cc2)cc1 (stereo not drawn),0,0,0,0,0,0
Cc1nc(-c2ccc(C(=O)N3CCOCC3)cc2)cs1,0,?,0,8.91µM,0,0
N#CCSc1nc2ccccc2c(=O)n1CCCC(=O)NCC1CCCO1 (stereo not drawn),-,-,0,-,0,28µM
O=C1c2sc3nc4n(c(=O)c3c2CCC1Br)CCCCC4 (stereo not drawn),0,0,0,12.6µM,0,8.91µM
COc1ccc(CCN(C)CCC[C@@](C#N)(c2cc(OC)c(OC)c(OC)c2)C(C)C)cc1OC,0,-,-,-,-,-
O=C(NCc1ccccc1)C(=O)NCC1OCCN1S(=O)(=O)c1cccs1 (stereo not drawn),0,?,0,0,0,?
CC(C)(C)c1ccc(S(=O)(=O)Nc2cccnc2)cc1,0,0,0,0,0,?
Cc1sc(NC(=O)C2CCCO2)c(C(N)=O)c1C (stereo not drawn),0,0,0,28µM,0,11µM
COc1ccc(NC(=S)Nc2ccccc2OC)c(OC)c1,-,-,0,-,0,25µM
CCn1c(SCC(=O)Nc2ccccc2)nc2nc3c(cc2c1=O)COC(C)(C)C3,-,-,0,-,0,-
COC1=C(Nc2ccc(C)cc2)C(=O)c2ccccc2C1=O,0,0,0,11µM,?,5µM
COC(=O)/C=c1\sc2ncnn2c1=O,0,-81,0,?,0,?
CCOC(=O)c1c(NC(=O)C2CCCO2)sc(C)c1C (stereo not drawn),-,-,0,-,0,14µM
CCCCNC(=O)N1CCc2ccccc2C1,0,-113.8,0,0,0,0
COc1ccc(NS(=O)(=O)c2cc(-c3nnnn3C)ccc2OC)cc1,0,0,0,0,0,0.794µM
Cc1noc(C)c1C(=O)N1CCC2(CC1)CN(Cc1cc(C(F)(F)F)cc(C(F)(F)F)c1)C2,0,-,-,0,0,0
CC1=C(C(=O)Nc2ccccc2)C2(CCCCC2)C(C#N)=C(SCC(N)=O)N1,0,0,0,0,0,0
Cc1ccc(C)n1-c1ccc(N2CCOCC2)cc1,0,0,0,0,0,7.08µM
CCn1cc(-c2nnnn2-c2ccc(Cl)cc2)c(=O)c2ccccc21,0,0,0,0,0,?
CC1CCC(C(C)(C)O)CC2=C1CCC2C (stereo not drawn),0,-,0,0,0,0
SMILES,ALOX12 inhib,PNC inhibitor,GLA inh pH 4.5,HPGD inh,aGal spleen mod,ALDH1A1 block
C[C@@H](C(=O)O)c1ccc(C(=O)c2ccccc2)s1,0,-,0,14µM,0,0
COC(=O)C1CCN(C(=O)C(C)Oc2ccc(Cl)cc2Cl)CC1 (stereo not drawn),0,-87,0,0,0,?
Cc1sc2nc(SCC(=O)N3CCOCC3)[nH]c(=O)c2c1C,0,0,0,15.8µM,0,0
Cc1nn(-c2ccccc2)c(N)c1Sc1cccc([N+](=O)[O-])c1,0,0,0,25µM,0,?
CNC(=O)[C@H](C)[C@@H]1C[C@@]1(C)[C@@H](NC(=O)OCc1ccccc1)c1ccccc1,0,0,0,0,0,0
Cn1c(=O)c(-c2ccc(Cl)cc2)nc2cnc(Nc3ccccc3)nc21,-,-,-,-,0,0
Fc1ccc(-c2c[nH]c(=S)n2Cc2ccccc2)cc1,-,-,0,-,0,0.355µM
Cc1ccc(S(=O)(=O)Nc2ccccc2/C=N/c2nc3ccccc3n2C(C)C)cc1,0,-92,0,0,0,0
CCCC(=O)Nc1ccc(Oc2ccc(NC(=O)CCC)cc2)cc1,0,-100.0,0,0,0,0
O=C(COc1ccc([N+](=O)[O-])cc1)NNC(=S)NC(=O)c1ccc(Br)cc1,-,-,0,-,0,8.91µM
CC1=NN(C(=S)Nc2ccccc2)C(c2ccccc2)C1 (stereo not drawn),0,0,0,0,0,0
CC[C@H](C)[C@H](NC(=O)[C@H](CCCN=C(N)N)NC(=O)[C@H](CCCN=C(N)N)NC(=O)[C@H](CC(C)C)NC(=O)[C@H](Cc1ccccc1)NC(=O)CNC(=O)CN)C(=O)N[C@@H](CCCN=C(N)N)C(=O)N1CCC[C@H]1C(=O)N[C@@H](CCCCN)C(=O)N[C@@H](CC(C)C)C(=O)N[C@@H](CCCCN)C(=O)O,-,-,-,-,0,0
Cc1onc(-c2c(F)cccc2Cl)c1C(=O)N=C(N)N1CCCC1,-,-,0,-,0,-
O=C(NCc1ccccc1Cl)NCc1ccccc1Cl,-,-,0,-,0,-
CC(C)c1csc(CN2CCC(CO)(Cc3cccc(F)c3)CC2)n1,-,-,0,-,0,0
O=c1[nH]c(NCCO)nc2c1C1(CCCC1)Cc1ccccc1-2,0,0,0,?,?,?
C=CCOc1ccc(/C=N/NC(=O)C(C)Sc2ccccn2)cc1OC (stereo not drawn),0,0,0,0,0,0
CCn1nnnc1NC(=O)c1cc(Cl)c(OC)c(Cl)c1,-,-,0,-,0,0
CN[C@@H](CCCN=C(N)N)C(=O)N[C@@H](CCCCN)C(=O)N1CCC[C@H]1C(=O)N[C@@H](Cc1c[nH]c2ccccc12)C(=O)N[C@H](C(=O)N[C@H](CC(C)C)C(=O)O)C(C)(C)C,-,-,-,-,0,-
CC(=O)NN1C(=O)/C(=C/c2ccc(C(C)C)cc2)SC1=S,0,?,0,0,0,4µM
N#C/C(=N\Nc1cc(Cl)cc(Cl)c1)c1nnc2n1CCCCC2,?,?,0,25µM,0,8.9µM
COc1ccc(C(=O)OCC(=O)NCC2CCCO2)cc1S(=O)(=O)N1CCCc2ccccc21 (stereo not drawn),-,-,0,-,0,0
CNC(=S)N(Cc1cccs1)Cc1cc2cc(OC)ccc2[nH]c1=O,0,0,0,?,0,?
CC(=O)Nc1nnc(-c2c(-c3c(Cl)cccc3Cl)noc2C)o1,-,-,0,-,0,0
O=C(c1cn(-c2ccccc2)nc1-c1cccc(Br)c1)N1CCOCC1,-,-,0,-,0,25.1µM
SMILES,ALOX12 inhib,PNC inhibitor,GLA inh pH 4.5,HPGD inh,aGal spleen mod,ALDH1A1 block
C#C[C@@]1(O)CCC2C3CCC4=CC(=O)CCC4C3CC[C@@]21CC (stereo partly drawn),0,-,0,0,0,0
Oc1c(N=NC(=S)Nc2ccccc2F)c2ccccc2n1Cc1cccc(Cl)c1,-,-,0[21.1 µM],-,0,0.4µM
O=C(/C=C/c1cc(Br)ccc1O)c1ccco1,-,-,0,-,0,-
CS(=O)(=O)N1CCc2cc(C(=O)N3CCCCC3)ccc21,0,0,0,3.2µM,0,0
O=C(CSc1ncn[nH]1)c1ccccc1,0,0,0,22µM,0,?
Cc1ccc(C)c(C(=O)CSc2nnc(C)s2)c1,-,-,0,-,0,?
